This is an account of results in PubChem BioAssay (NCATS).

Molecules are shown by their SMILES. Inconclusive results are not listed. Calls of active or inactive are those of the source. Calls come from the whole dose curve; as a rule, active = well fitted inhibition curve with a large enough effect; inconclusive = small, poorly fitted or top-dose-only effect; inactive = flat fitted curve, though single readings scatter.

Common to all, as to assay: qHTS profiling for inhibitors of Plasmodium falciparum proliferation (AID 504749); note: nearly all actives have a fitted effect of over 60% in size
What all share (conditions): P. falciparum in erythrocytes, SYBR Green DNA, 72 h; series mostly up to 28.7 µM
In general terms: qHTS replaces the single test concentration by a dilution series.

One assay deals with CP335. In a few lines: (§1)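 In a 72 h erythrocytic culture (37 C, humidified, 5% CO2) at 2.5% hematocrit and 0.3% starting parasitemia, compounds were tested; SYBR Green I in detergent lysis buffer stained parasite DNA overnight.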
A further assay relates to DIV14. Put shortly:
as §1

The next assay relates to DIV17. In a few lines:
as §1

Another assay concerns DIV30. In a few lines: as §1
The test system of another assay is Dd2. Put shortly: as §1
Another assay concerns FAB9. In a few lines:
as §1

For the next assay, the system named is GB4. Put shortly: as §1
For another assay, the system named is HB3. Put shortly:
as §1

The next assay relates to DFO2036. Put shortly: as §1
The subject of another assay is ECU. In a few lines: as §1
Potency is the fitted concentration of half-maximal effect.

As for `Cc1cc(-n2nc3ccc(Cl)cc3n2)c(O)c(C(C)(C)C)c1`, the Potency result with CP335, in the assay on DIV14, in the assay with DIV17, in the assay on Dd2, with FAB9 and in the assay with GB4 was “inactive” in each case. Further, the Potency entry in the assay with HB3 is “inactive”. Moreover, in the assay on DIV30, the molecule was called inactive.
With `O=C(c1ccccc1)C(O)c1ccccc1` (stereo not given), the Potency entry in the assay on CP335, in the assay with DFO2036, in the assay with Dd2, in the assay on ECU, in the assay with FAB9 and in the assay with HB3 was “inactive” in each case. The call with DIV30 was inactive.
For the molecule `Cc1cc(O)cc(C)c1Cl`, the Potency result in the assay on FAB9 is “inactive”.
For `Nc1c2c(nc3c1CCC3)CCCC2`, the Potency was 13.5 µM (active) in the assay on DIV14; 15.1 µM (active) with DIV17; 12.6 µM (active) in the assay on Dd2; 16.9 µM (active) with GB4; 10 µM (active) in the assay on HB3.
`CC1CCN(CCCC(=O)c2ccc(F)cc2)CC1`: the Potency result with DFO2036, in the assay with Dd2, in the assay on ECU, in the assay with FAB9, in the assay with GB4 and in the assay with HB3 was “inactive” each time. The result with DIV30 was inactive.
Take `CC[N+](C)(CC)CCOC(=O)C1c2ccccc2Oc2ccccc21`: the Potency result in the assay on CP335, with DFO2036, with DIV17, with Dd2, in the assay on ECU and in the assay with FAB9 was “inactive” throughout. Also, the Potency entry in the assay on GB4 and with HB3 was “inactive” each time. Moreover, the call in the assay on DIV30 was inactive.
Take `O=C(O)c1ccc[n+]([O-])c1`: the Potency result in the assay on CP335, in the assay with DFO2036, in the assay with DIV17, in the assay on Dd2, with ECU and in the assay with FAB9 was “inactive” in each case. For the same molecule, the Potency result in the assay on GB4 and in the assay on HB3 was “inactive” each time. Moreover, in the assay with DIV30, the call was inactive.
With `CCCCCCCCCCCCCCCCCCO`, the Potency entry in the assay on CP335, in the assay on DFO2036, in the assay on Dd2, in the assay on ECU, in the assay with FAB9 and in the assay with GB4 was “inactive” throughout. Further, the Potency entry in the assay with HB3 was “inactive”. In addition, the molecule was classed as inactive with DIV30.
With `CCCNC(C)(C)COC(=O)c1ccccc1`, the Potency entry in the assay on DFO2036, with DIV14, in the assay with DIV17, in the assay with Dd2, in the assay on ECU and with FAB9 was “inactive” throughout. The Potency entry with HB3 is “inactive”. The result in the assay on DIV30 was inactive.
As for `O=C1C(c2[nH]c3ccccc3c2O)=Nc2ccccc21`, the Potency result in the assay on CP335, in the assay on DFO2036, in the assay on Dd2 and with FAB9 was “inactive” throughout.
For the molecule `CC(CN(C)C)C(C)(O)Cc1ccc(Cl)cc1` (stereo not given), the Potency entry in the assay on DFO2036, with FAB9 and in the assay on HB3 was “inactive” in each case. Moreover, the Potency in the assay with DIV17 is 6.01 µM (active); in the assay with Dd2, 7.94 µM (active); with GB4 it was 6.75 µM (active).
`NCc1ccc(S(N)(=O)=O)cc1`: the Potency result in the assay on DFO2036, in the assay on Dd2, with ECU and in the assay with FAB9 was “inactive” each time. In addition, the molecule was classed as inactive in the assay with DIV30. Further, in the assay with HB3, the Potency was 3.98 µM (active).
As for `CC(=O)N(CC(O)CO)c1c(I)c(C(=O)NCC(O)CO)c(I)c(C(=O)NCC(O)CO)c1I` (stereo not given), the Potency entry in the assay on DFO2036, in the assay with Dd2 and in the assay with FAB9 was “inactive” throughout. Besides, the molecule was called inactive in the assay with DIV30. The Potency with HB3 was 10 µM (active).
Take `Cc1[nH]c(C)c(Cl)c(=O)c1Cl`: the Potency result with DFO2036, with DIV14, in the assay with DIV17, in the assay with Dd2, in the assay with ECU and in the assay on FAB9 was “inactive” throughout. Moreover, the Potency entry in the assay on HB3 was “inactive”. Moreover, the molecule was called inactive in the assay with DIV30.
Consider `NC(=O)CCCCC1CCSS1` (stereo not given), for which the Potency entry in the assay on CP335, in the assay with DFO2036, in the assay with Dd2 and in the assay on FAB9 was “inactive” throughout.
As for `CNc1c2c(nn1C)CCCC2`, the Potency result in the assay with CP335, in the assay on DFO2036, in the assay on DIV17, in the assay on Dd2, in the assay on ECU and with FAB9 was “inactive” in each case. Moreover, the Potency entry in the assay with GB4 and in the assay with HB3 was “inactive” throughout. Moreover, the result with DIV30 was inactive.
`CC(=O)OCC(COC(C)=O)OC(C)=O`: the Potency entry with DFO2036, in the assay on DIV14, in the assay with DIV17, in the assay on Dd2, in the assay on ECU and in the assay on FAB9 was “inactive” throughout. The Potency entry in the assay on GB4 and in the assay with HB3 was “inactive” in each case. Besides, the molecule was classed as inactive in the assay on DIV30.
As for `CC[N+](CC)(CC(=O)Nc1c(C)cccc1C)Cc1ccccc1`, the Potency entry with CP335, in the assay with DFO2036, in the assay with Dd2, with ECU, in the assay with FAB9 and in the assay with GB4 was “inactive” throughout. The Potency entry in the assay on HB3 is “inactive”. The molecule was classed as inactive in the assay on DIV30.
Turning to `O=C(/C=C/c1ccccc1)OCc1ccccc1`, the Potency result in the assay with DFO2036, in the assay with DIV14, in the assay on DIV17, in the assay on Dd2, in the assay on ECU and in the assay on FAB9 was “inactive” throughout. Further, the Potency result with GB4 and with HB3 was “inactive” each time. Also, in the assay on DIV30, the molecule was called inactive.
With `CC(=O)OC[C@H]1O[C@@](COC(C)=O)(O[C@H]2O[C@H](COC(C)=O)[C@@H](OC(C)=O)[C@H](OC(C)=O)[C@H]2OC(C)=O)[C@@H](OC(C)=O)[C@@H]1OC(C)=O`, the Potency result in the assay on CP335, in the assay with DIV14, with DIV17, in the assay with Dd2, in the assay with FAB9 and with GB4 was “inactive” throughout. Moreover, in the assay with HB3, the Potency entry is “inactive”. Moreover, the outcome in the assay on DIV30 was inactive.
Take `COC(=O)c1ccccc1C(=O)c1ccc(OCCN2CCCCC2)cc1`: the Potency result with CP335, in the assay on DFO2036, with ECU, with FAB9, in the assay on GB4 and in the assay with HB3 was “inactive” throughout. Besides, the outcome in the assay on DIV30 was inactive.
Consider `O=C1c2ccccc2C(=O)C1c1ccc(Br)cc1`, for which the call in the assay on DIV30 was inactive. Also, the Potency in the assay on Dd2 was 11.2 µM (active); in the assay with GB4, 9.53 µM (active). For the same molecule, the Potency result with FAB9 and with HB3 was “inactive” in each case.
For `Nc1ncnc(Nc2ccccc2)n1`, the Potency entry in the assay with DIV14, in the assay with Dd2, with ECU, with FAB9, with GB4 and in the assay with HB3 was “inactive” in each case. In the assay on DIV30, the molecule was classed as inactive.
Take `CN1C[C@@H]2C[C@H]1CN2c1cc2c(cc1F)c(=O)c(C(=O)O)cn2C1CC1`: the Potency in the assay with CP335 is 1.2 µM (active); with Dd2, 1.41 µM (active). The Potency entry in the assay with DIV17, in the assay with FAB9 and in the assay with HB3 was “inactive” each time.
Turning to `CCCCCCCCCCC(CO)CCCCCCCC` (stereo not given), the Potency result in the assay on CP335, in the assay with DFO2036, in the assay with Dd2, with ECU, in the assay with FAB9 and with HB3 was “inactive” in each case. Moreover, the molecule was called inactive in the assay on DIV30.
In the case of `Cc1cc(C)c(NC(=O)CN(CC(=O)O)CC(=O)O)c(C)c1Br`, the Potency result in the assay on CP335, in the assay with DIV14, with DIV17, with Dd2, with FAB9 and in the assay on GB4 was “inactive” each time. Besides, the Potency entry with HB3 was “inactive”. Also, in the assay with DIV30, the call was inactive.
For the molecule `O=C(O)CCC(=O)O`, the Potency entry in the assay with DFO2036, with DIV14, in the assay with DIV17, in the assay on Dd2, with ECU and in the assay on FAB9 was “inactive” throughout. Besides, the Potency entry with GB4 and in the assay on HB3 was “inactive” in each case. For the same molecule, the outcome in the assay on DIV30 was inactive.
On to `NC(=O)c1ccc([N+](=O)[O-])cc1Cl`, for which the Potency entry with DFO2036, in the assay on Dd2 and in the assay with FAB9 was “inactive” throughout. Moreover, in the assay with DIV30, the outcome was inactive. Besides, the Potency with HB3 was 12.6 µM (active).
Take `CCCCCC(C)N` (stereo not given): the Potency entry in the assay with DFO2036, with DIV14, in the assay with FAB9 and in the assay on GB4 was “inactive” in each case. In the assay on DIV30, the outcome was inactive. In the assay on Dd2, the Potency is 11.2 µM (active).
Regarding `Cc1cccc(C(=O)O)c1O`, the Potency result in the assay on CP335, with DFO2036, with Dd2, in the assay on ECU, in the assay with FAB9 and in the assay on GB4 was “inactive” in each case. Moreover, the Potency result in the assay with HB3 is “inactive”. Besides, the molecule was called inactive with DIV30.
